According to the supplement of paper PMC11732987, “Enantioselective OTUD7B fragment discovery through chemoproteomics screening and high-throughput optimisation” (Communications Chemistry, 2025):

Tests used:
Experiment in all cases: log2 ratio of Biotin-Ahx-Ub-VS probe labelling (fragment/DMSO); higher = less target engagement (more negative = stronger competition), active = hit call of the paper (q ≤ 0.05, log2 ratio ≤ -1)
Conditions in all cases: compound concentration: 200 uM; treatment time: 3 h
[1] = target: T1, USP42 (UniProt Q9H9J4)
T1 sequence (whole entry): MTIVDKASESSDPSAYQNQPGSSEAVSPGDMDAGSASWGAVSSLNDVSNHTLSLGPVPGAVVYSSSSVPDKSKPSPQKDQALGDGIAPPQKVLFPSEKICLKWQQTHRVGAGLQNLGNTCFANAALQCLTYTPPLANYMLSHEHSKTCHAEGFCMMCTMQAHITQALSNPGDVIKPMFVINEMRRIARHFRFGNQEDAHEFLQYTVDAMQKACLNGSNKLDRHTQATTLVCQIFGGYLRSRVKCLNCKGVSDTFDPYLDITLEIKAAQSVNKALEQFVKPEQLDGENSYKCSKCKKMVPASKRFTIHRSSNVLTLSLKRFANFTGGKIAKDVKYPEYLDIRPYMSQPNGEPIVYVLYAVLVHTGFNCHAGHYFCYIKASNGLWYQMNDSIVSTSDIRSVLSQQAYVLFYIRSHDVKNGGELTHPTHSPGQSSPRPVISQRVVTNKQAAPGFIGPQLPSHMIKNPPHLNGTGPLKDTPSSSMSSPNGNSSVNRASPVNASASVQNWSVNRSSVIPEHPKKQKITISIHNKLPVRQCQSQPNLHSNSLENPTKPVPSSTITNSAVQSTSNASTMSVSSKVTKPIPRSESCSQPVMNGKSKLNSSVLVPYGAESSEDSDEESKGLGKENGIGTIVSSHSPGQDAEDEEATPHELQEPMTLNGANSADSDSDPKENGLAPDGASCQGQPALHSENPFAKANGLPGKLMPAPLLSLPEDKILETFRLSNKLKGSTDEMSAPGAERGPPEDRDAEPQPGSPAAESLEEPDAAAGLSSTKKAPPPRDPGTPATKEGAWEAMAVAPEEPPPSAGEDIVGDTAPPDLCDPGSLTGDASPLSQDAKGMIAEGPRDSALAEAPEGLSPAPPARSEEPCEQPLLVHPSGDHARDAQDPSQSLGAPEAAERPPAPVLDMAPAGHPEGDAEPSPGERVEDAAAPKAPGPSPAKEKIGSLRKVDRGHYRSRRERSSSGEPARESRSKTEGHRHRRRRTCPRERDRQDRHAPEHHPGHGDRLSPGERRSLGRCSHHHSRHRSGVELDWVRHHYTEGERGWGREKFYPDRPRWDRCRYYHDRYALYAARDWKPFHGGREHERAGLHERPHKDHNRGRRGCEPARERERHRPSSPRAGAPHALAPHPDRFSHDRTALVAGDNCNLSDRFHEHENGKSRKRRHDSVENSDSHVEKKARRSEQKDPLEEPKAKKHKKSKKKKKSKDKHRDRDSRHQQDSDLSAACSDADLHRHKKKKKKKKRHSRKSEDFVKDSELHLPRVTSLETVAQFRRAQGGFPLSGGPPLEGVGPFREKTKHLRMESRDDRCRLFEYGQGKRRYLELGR
Summary of the method: (§1)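 Triplicate samples of HEK293T lysate, 495 µg each, received fragment at 200 µM or vehicle for 3 h, followed by Biotin-Ahx-Ub-VS (0.5 µM final) for 1 h. After NeutrAvidin enrichment of labelled DUBs and LysC/trypsin digestion, peptides were run by diaPASEF LC-MS/MS. The values are average log2 fragment/vehicle ratios from global-median-normalised Spectronaut label-free quantities, tested by unpaired t-test on proteins having ≥2 unique peptides.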

[2] = target: USP46 (UniProt P62068)
Chain of USP46 (P62068 whole entry): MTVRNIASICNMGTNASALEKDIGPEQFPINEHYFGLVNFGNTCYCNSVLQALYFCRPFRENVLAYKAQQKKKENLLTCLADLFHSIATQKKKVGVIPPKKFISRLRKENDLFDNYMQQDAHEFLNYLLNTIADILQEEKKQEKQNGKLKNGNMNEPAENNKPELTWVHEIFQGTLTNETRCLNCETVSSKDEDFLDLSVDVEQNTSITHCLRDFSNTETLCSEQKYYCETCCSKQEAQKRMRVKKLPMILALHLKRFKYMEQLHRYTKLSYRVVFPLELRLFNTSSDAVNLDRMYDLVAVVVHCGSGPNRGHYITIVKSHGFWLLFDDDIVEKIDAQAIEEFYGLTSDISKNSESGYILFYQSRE
Summary of the method: as §1

[3] = target: T2, USP47 (UniProt Q96K76)
T2 sequence (whole entry): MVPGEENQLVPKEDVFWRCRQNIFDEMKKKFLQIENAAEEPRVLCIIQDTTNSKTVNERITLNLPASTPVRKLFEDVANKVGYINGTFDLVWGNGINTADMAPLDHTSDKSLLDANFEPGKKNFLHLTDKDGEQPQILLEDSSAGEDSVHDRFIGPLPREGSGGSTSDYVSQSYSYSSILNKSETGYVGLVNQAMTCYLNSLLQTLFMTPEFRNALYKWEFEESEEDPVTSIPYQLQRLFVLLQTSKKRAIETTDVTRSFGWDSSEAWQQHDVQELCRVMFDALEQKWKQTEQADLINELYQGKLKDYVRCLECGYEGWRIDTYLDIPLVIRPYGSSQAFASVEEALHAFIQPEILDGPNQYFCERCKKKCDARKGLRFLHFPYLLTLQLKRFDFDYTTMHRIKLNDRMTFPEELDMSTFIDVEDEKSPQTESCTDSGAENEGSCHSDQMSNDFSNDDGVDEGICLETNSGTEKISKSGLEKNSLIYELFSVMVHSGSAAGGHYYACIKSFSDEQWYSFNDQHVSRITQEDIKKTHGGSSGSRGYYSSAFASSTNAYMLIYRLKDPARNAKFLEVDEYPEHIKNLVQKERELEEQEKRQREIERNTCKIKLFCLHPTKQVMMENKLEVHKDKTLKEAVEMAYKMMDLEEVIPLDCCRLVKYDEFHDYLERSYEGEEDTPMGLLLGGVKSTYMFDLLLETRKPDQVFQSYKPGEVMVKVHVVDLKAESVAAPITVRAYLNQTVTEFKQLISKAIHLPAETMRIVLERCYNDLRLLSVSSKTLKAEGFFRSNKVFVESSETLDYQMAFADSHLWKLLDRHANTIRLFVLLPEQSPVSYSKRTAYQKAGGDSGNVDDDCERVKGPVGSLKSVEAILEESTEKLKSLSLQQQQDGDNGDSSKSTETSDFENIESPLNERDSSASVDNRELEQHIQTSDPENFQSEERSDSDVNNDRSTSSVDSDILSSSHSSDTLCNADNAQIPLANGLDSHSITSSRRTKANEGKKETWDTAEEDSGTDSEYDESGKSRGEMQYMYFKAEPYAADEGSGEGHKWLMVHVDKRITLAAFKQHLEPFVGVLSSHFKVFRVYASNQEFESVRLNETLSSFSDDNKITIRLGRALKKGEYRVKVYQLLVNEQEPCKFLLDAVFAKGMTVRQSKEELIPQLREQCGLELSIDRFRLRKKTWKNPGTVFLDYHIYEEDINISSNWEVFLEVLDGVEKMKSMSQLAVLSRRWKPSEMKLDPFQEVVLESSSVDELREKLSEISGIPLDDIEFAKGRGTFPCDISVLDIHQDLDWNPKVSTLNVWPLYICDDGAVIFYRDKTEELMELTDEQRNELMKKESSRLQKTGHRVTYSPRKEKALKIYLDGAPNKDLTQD
Summary of the method: as §1

[4] = target: T3, USP48 (UniProt Q86UV5)
T3 sequence (whole entry): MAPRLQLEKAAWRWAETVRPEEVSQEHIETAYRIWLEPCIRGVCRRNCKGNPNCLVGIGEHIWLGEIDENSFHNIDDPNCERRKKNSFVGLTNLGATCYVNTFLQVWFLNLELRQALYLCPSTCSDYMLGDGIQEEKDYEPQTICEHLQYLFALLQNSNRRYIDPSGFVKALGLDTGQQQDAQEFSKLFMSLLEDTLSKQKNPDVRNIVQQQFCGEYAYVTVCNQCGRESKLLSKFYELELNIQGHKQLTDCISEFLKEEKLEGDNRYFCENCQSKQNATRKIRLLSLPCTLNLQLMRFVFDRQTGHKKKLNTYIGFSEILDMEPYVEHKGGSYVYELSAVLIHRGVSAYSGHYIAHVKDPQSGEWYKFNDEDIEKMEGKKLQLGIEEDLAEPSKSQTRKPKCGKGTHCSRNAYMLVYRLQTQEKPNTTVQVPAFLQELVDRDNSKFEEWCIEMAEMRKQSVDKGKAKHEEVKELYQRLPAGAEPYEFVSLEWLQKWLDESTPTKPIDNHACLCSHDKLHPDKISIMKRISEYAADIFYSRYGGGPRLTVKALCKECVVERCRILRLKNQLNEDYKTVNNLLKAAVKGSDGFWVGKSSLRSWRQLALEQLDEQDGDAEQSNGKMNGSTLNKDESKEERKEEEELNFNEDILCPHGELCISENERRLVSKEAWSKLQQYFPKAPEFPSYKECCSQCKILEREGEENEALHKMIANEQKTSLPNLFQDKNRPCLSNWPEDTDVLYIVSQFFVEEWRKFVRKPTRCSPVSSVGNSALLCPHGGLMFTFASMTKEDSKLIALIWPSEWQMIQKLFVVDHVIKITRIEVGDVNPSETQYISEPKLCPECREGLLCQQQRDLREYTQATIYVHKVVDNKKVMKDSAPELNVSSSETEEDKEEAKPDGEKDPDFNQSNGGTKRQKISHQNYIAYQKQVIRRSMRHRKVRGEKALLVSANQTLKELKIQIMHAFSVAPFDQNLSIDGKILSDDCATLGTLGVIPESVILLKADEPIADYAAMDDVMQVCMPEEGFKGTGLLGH
Summary of the method: as §1

[5] = target: T4, USP5 (UniProt P45974)
T4 sequence (whole entry): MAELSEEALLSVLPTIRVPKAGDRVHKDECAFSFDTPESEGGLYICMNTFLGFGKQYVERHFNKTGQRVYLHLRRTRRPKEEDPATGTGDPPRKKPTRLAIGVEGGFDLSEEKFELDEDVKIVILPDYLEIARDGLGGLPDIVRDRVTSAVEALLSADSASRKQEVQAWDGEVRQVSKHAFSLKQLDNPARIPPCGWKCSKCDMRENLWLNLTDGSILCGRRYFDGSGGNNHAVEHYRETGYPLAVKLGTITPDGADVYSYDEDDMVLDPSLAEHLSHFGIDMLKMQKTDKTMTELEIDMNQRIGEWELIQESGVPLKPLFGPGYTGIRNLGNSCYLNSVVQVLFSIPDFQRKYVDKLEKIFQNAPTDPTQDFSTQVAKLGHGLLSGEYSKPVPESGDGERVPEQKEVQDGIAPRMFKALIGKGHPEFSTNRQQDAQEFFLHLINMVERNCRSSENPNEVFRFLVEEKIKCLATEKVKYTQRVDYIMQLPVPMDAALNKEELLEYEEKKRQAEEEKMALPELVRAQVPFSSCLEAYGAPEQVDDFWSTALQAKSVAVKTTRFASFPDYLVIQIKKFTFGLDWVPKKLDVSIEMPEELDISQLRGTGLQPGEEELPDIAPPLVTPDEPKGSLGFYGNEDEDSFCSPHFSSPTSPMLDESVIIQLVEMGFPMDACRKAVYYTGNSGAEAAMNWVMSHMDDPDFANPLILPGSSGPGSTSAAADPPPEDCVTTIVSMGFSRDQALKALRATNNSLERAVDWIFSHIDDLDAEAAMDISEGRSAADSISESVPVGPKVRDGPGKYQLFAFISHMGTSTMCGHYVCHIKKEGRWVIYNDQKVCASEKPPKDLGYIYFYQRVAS
Summary of the method: as §1

[6] = target: USP54 (UniProt Q70EL1)
Summary of the method: as §1

[7] = target: USP7 (UniProt Q93009)
Chain of USP7 (Q93009 whole entry, looked up): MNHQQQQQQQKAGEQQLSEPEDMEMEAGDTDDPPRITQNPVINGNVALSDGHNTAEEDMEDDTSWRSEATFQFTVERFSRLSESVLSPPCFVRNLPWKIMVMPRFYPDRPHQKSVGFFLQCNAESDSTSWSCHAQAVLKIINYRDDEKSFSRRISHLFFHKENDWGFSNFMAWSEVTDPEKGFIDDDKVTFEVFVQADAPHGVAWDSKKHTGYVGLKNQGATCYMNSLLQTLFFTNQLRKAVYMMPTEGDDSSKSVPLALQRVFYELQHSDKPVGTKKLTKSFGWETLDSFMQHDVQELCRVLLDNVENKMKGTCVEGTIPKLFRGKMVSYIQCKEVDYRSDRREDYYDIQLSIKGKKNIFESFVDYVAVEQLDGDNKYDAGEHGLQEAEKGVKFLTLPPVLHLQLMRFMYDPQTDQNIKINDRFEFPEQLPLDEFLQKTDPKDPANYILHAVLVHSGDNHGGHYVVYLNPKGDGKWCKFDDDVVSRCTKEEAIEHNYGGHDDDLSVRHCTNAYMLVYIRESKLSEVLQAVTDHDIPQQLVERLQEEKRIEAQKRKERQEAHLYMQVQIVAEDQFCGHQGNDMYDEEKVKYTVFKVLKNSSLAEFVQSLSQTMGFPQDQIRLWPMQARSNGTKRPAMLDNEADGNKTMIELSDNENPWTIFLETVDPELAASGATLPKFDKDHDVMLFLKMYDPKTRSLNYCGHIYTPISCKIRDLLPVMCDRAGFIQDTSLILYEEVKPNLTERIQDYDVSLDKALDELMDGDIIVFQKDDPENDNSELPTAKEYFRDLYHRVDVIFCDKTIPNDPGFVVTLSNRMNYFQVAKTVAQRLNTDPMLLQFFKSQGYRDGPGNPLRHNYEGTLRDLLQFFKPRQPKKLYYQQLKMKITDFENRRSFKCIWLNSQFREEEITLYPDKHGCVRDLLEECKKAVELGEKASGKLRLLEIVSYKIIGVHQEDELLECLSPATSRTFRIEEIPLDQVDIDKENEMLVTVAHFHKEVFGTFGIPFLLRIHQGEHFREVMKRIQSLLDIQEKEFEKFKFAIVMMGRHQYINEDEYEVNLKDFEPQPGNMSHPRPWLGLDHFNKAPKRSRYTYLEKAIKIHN
Summary of the method: as §1

[8] = target: T5, USP8 (UniProt P40818)
T5 sequence (whole entry): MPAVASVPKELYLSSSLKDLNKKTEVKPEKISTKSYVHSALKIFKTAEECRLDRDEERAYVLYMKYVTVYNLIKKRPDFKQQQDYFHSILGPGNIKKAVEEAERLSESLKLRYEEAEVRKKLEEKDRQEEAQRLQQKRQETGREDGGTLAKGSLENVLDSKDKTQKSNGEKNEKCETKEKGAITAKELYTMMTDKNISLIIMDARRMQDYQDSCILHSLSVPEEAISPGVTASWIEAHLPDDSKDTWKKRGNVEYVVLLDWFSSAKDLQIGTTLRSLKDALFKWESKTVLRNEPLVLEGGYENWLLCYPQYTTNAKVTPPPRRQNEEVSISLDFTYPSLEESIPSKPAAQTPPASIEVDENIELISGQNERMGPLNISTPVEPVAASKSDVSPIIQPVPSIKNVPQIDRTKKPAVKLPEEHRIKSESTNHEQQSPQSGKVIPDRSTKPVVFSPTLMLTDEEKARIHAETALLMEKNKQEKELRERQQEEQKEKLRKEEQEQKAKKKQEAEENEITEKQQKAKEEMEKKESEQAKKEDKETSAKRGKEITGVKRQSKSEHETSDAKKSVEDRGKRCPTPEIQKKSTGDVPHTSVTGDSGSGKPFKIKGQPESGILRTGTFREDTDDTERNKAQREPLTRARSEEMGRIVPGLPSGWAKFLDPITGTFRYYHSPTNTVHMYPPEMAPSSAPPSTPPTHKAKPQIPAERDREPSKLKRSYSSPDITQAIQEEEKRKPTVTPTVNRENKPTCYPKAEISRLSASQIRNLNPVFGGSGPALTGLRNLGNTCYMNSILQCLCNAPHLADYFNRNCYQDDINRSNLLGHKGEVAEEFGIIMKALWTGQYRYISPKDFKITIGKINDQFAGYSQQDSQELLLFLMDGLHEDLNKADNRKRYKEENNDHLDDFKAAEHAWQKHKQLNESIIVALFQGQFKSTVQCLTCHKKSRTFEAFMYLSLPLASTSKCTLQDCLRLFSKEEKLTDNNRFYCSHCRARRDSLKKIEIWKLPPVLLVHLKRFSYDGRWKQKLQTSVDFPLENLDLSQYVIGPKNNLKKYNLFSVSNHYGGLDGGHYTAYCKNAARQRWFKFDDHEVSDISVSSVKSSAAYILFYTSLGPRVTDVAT
Summary of the method: as §1

[9] = target: USP9X (UniProt Q93008)
Chain of USP9X (Q93008 whole entry): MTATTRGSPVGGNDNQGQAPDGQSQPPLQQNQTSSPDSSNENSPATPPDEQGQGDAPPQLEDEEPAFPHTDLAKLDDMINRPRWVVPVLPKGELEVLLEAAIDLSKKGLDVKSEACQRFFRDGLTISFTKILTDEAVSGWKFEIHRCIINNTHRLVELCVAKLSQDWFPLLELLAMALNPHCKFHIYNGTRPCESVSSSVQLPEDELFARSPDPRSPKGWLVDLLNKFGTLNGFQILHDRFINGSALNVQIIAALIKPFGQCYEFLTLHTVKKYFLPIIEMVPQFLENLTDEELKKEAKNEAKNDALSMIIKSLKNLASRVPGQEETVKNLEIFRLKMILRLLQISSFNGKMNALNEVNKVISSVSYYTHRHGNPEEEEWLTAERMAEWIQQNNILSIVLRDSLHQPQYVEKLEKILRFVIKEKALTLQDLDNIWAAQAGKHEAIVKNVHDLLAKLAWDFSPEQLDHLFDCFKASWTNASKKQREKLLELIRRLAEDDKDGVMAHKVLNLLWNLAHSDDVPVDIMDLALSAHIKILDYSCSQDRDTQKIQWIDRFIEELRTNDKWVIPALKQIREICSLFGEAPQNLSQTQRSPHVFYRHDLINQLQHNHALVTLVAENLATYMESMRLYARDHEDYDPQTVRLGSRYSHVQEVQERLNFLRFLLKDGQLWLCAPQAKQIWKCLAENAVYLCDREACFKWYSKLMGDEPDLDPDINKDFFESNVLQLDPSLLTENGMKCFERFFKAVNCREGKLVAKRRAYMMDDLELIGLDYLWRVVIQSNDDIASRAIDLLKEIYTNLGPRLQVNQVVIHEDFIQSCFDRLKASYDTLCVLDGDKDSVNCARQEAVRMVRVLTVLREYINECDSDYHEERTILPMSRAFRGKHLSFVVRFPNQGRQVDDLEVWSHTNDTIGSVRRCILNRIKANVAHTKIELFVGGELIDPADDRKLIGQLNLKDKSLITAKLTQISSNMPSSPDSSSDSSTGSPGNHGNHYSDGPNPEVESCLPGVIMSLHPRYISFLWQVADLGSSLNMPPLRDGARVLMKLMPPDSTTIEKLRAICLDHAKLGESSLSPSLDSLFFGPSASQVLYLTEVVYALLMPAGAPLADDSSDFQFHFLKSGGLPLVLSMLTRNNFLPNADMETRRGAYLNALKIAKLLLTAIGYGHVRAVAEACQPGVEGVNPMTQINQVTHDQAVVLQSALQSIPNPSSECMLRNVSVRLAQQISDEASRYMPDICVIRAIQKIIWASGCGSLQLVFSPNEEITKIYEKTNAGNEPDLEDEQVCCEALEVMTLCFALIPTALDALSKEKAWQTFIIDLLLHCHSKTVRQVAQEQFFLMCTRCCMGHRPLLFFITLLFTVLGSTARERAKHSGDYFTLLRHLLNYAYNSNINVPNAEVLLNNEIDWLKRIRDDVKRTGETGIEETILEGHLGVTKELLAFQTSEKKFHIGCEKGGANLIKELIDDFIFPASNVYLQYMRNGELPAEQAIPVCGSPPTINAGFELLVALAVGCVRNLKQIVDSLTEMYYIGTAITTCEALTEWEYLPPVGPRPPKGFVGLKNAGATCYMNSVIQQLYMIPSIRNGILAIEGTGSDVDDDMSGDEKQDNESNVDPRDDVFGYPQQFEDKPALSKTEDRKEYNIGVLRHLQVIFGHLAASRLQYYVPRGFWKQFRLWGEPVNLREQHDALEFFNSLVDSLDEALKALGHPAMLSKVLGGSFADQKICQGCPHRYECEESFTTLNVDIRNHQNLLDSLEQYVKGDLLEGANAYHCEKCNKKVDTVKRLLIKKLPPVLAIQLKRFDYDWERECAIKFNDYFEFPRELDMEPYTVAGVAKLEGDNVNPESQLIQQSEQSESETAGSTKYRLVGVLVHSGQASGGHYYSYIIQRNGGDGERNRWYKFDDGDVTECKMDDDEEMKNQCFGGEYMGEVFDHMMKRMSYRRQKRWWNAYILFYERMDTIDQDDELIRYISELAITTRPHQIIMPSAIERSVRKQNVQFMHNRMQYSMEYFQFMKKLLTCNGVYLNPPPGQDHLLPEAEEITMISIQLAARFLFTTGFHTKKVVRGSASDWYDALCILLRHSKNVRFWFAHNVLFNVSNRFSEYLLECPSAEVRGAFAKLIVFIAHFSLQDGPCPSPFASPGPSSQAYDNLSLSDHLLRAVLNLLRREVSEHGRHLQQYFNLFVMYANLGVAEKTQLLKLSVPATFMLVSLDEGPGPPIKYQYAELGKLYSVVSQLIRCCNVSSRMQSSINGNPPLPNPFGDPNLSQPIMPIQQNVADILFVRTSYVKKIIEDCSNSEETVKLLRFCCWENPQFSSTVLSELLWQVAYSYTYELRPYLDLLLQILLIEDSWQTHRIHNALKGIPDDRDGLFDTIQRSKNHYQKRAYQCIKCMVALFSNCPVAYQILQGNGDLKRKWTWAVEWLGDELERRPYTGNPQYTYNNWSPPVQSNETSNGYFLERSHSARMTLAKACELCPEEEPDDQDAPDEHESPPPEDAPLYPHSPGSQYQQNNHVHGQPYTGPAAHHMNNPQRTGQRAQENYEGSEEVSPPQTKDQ
Summary of the method: as §1

[10] = target: UniProt O00487
Chain of UniProt O00487 (O00487 whole entry): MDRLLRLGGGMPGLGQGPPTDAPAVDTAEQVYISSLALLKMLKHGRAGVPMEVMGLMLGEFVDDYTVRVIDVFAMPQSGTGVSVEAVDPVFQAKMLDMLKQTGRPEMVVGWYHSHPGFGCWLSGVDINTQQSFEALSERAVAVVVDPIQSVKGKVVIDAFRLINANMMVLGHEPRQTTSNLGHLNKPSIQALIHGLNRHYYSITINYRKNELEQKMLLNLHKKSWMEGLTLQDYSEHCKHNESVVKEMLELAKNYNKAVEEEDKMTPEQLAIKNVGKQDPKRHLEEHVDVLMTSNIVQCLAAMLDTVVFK
Summary of the method: as §1

Measured: log2 ratio of Biotin-Ahx-Ub-VS probe labelling

O=C(CCl)Nc1cc2c(cc1Cl)OCCCO2
inactive: [1] 0.621 | [2] 0.0317 | [3] -0.676 | [4] -0.438 | [5] 0.232 | [6] -0.0568 | [7] -0.0845 | [8] -0.029 | [9] 0.118 | [10] -0.147
